These molecules were tested against Solute carrier family 2, facilitated glucose transporter member 1 (Homo sapiens) (UniProt P11166) (assay: ST_JUDE_LEISH: Cytotoxicity at 2uM final concentration against transgenic Leishmania Mexicana promastigotes LmGLUT1 that are glucose transport deficient and complemented with the human glucose transporter GLUT1. Activity is measured by DNA content using SYBR green in vitro).
Type: functional

Chain of Solute carrier family 2, facilitated glucose transporter member 1 (Homo sapiens) (P11166 whole entry): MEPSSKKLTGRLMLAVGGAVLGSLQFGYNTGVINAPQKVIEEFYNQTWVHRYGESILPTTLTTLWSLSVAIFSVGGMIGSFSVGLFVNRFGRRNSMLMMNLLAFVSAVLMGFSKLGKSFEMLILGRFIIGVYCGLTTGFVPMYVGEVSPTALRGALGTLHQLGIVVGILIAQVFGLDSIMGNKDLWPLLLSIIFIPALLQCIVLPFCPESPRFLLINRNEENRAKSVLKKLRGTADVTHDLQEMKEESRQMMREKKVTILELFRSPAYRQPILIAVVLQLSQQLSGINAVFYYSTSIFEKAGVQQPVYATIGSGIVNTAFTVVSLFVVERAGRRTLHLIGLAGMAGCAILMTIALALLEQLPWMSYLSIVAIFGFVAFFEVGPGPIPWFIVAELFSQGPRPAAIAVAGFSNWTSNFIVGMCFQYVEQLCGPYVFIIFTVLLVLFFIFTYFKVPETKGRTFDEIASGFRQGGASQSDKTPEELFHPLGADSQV

| SMILES | inhibition [%] |
| --- | --- |
| O=C(NCCCN1CCCC1=O)c1cnc(N2CCC(Oc3ccccc3)CC2)c(Cl)c1 | 0.56 |
| O=C(Nc1ccc(C(F)(F)F)cc1)c1ccc(S(=O)(=O)NC2CCN(Cc3ccccc3)C2)cc1 (stereo not given) | 5.58 |
| Nc1nc(N)c2c(ccc3[nH]c(-c4ccccc4Cl)nc32)n1 | 77.1 |
| c1cc(-c2ccc(CN3CCN(c4ccncc4)CC3)cc2)cc(-c2nc3ccccc3[nH]2)c1 | 1.81 |
| CCCS(=O)(=O)N1CCC(CO)(Cc2ccccc2C(F)(F)F)CC1 | 2.81 |
| CC(C)C(=O)Nc1c(F)cc(F)cc1CCc1ccc(O)cc1 | 7.29 |
| Cc1ccc(S(=O)(=O)NC2=NC(=N)N(OCc3ccc(Cl)c(Cl)c3)C(C)(C)N2)cc1 | 12.6 |
| O=c1cc(NCCCCNCc2cccc(Cl)c2)[nH]c2ccccc12 | 3.6 |
| COc1ccc(Cc2cnc3nc(N)nc(N)c3c2C)cc1 | 39.5 |
| CC(CN1CCN(C)CC1)C(=O)Nc1ccc(-c2ccc(-c3nc4ccccc4[nH]3)s2)cc1 (stereo not given) | 5.66 |
| CN(C)Cc1cccc(-c2ccc3ccnc(N)c3c2)c1 | 1.78 |
| O=S(=O)(c1cccc2cccnc12)N1CCN(C2CCCCC2)CC1 | 8.16 |
| COc1ccccc1-n1c(-c2ccc3ccccc3c2)csc1=NC(=O)c1ccccc1 | 0.68 |
| CCOc1ccc2c(=NN=Cc3cccc(OC)c3)cc(C)[nH]c2c1 | -0.74 |
| Cc1c(Cl)cccc1N=C(S)NN=Cc1ccccn1 | 1.43 |
| O=C(Cn1c2ccccc2c(=O)c2ccc(Cl)cc21)Nc1ccc(C(F)(F)F)cc1 | -0.52 |
| COc1ccc(C2CC(=O)C3=C(C2)NC(C)=C(C(=O)OC(C)C)C3c2ccccc2F)cc1OC (stereo not given) | 13.6 |
| Cc1cccc2nc(-c3ccc(-c4cccc(CNC(C)C)c4)s3)[nH]c12 | 2.58 |
| COc1ccc(-c2cccc(NC(=O)c3cccc(Cl)c3)c2)cc1CN1CCCC1 | 7.71 |
| Cc1cccc(NC(=O)c2cnc(N3CCN(c4ccncc4)CC3)c(Cl)c2)c1 | 23.2 |

| SMILES | inhibition [%] |
| --- | --- |
| CC(C)CNCc1ccc(-c2ccc(CN(CCCN3CCN(C)CC3)C(=O)CCC3CCCC3)cc2)cc1 | 55.1 |
| CC(C)C(=O)NC(c1cccs1)c1cc(Cl)c2cccnc2c1O (stereo not given) | 1.65 |
| CN1CCCC(CN2CCN(Cc3ccc(-c4cccc(-c5nc6cc(F)ccc6[nH]5)c4)cc3)CC2)C1 (stereo not given) | -0.56 |
| O=C(Nc1ccc(OC2CCN(Cc3ccccc3)C2)c(Cl)c1)c1cccs1 (stereo not given) | 1.18 |
| Cc1cc(C)c(NC(=O)N2CCCN(CCCCCNC(=O)/C=C/c3ccc(Cl)c(Cl)c3)CC2)c(C)c1 | 3.44 |
| COc1cc(C)cc(CN2CCC(Cc3ccccc3)CC2)c1O | 0.53 |
| Cc1ccccc1C1CCN(C2CCC(NC(=O)/C=C/c3cccc(F)c3)CC2)CC1 (stereo not given) | 6.96 |
| COc1ccc(CN(C)CCOc2ccc(NC(=O)c3cccc4c(=O)c5cc(SC)ccc5[nH]c34)cc2)cc1OC | 10.2 |
| COc1cc(-c2cc(-c3ccc(S(C)(=O)=O)cc3)cnc2N)ccc1O | 6.13 |
| Cc1ccc(O)cc1Nc1ccnc2ccc(-c3csc(CNCCN4CCOCC4)n3)cc12 | 3.28 |
| CCN(CC)S(=O)(=O)c1ccc(C(=O)Oc2ccccc2N(Cc2ccc(OC)cc2)C2=NS(=O)(=O)c3ccccc32)cc1 | 3.69 |
| O=C(Nc1cccc(-c2nn3ccccc3c2-c2ccnc(Nc3ccccc3)n2)c1)c1cc(F)ccc1F | 4.48 |
| NC(=O)c1ccc(C(=O)Nc2cccc(-c3cccc(-c4nc5cc(C(F)(F)F)ccc5[nH]4)c3)c2)cc1 | 3.29 |
| CC(=O)Nc1ccc(C(=O)Nc2cccc(-c3csc(-c4nc5ccccc5[nH]4)c3)c2)cn1 | 0.54 |
| CC(C)(C)CNc1noc(-c2sccc2Br)n1 | -0.27 |
| c1ccc([C@H]2CN3CCSC3=N2)cc1 | -0.53 |
| Cc1nc(N)nc(N)c1Oc1cccc(Cl)c1 | 3.72 |
| COc1ccc(CN(C)CCCc2ccc(NC(=O)c3cccc4c(=O)c5cccc(F)c5[nH]c34)cc2)cc1OC | 14.2 |
| C=CCOC(=O)N1CCC(CNCc2cccc(-c3cccc(-c4nc5ccccc5[nH]4)c3)c2)C1 (stereo not given) | -1.85 |
| CCC[C@@H]1CCN[C@H]([C@H](O)c2ccnc3ccc(OC)cc23)C1 | 4.68 |

These molecules were tested against Hexose transporter 1 (Plasmodium falciparum) (UniProt O97467) (assay: ST_JUDE_LEISH: Cytotoxicity at 2uM final concentration against transgenic Leishmania Mexicana promastigotes LmPfHT that are glucose transport deficient and complemented with the Plasmodium falciparum hexose transporter. Activity is measured by DNA content using SYBR green in vitro).
Type: functional

| SMILES | inhibition [%] |
| --- | --- |
| O=C(NCCCN1CCCC1=O)c1cnc(N2CCC(Oc3ccccc3)CC2)c(Cl)c1 | 3.58 |
| O=C(Nc1ccc(C(F)(F)F)cc1)c1ccc(S(=O)(=O)NC2CCN(Cc3ccccc3)C2)cc1 (stereo not given) | 5.18 |
| Nc1nc(N)c2c(ccc3[nH]c(-c4ccccc4Cl)nc32)n1 | 69.7 |
| c1cc(-c2ccc(CN3CCN(c4ccncc4)CC3)cc2)cc(-c2nc3ccccc3[nH]2)c1 | 3.51 |
| CCCS(=O)(=O)N1CCC(CO)(Cc2ccccc2C(F)(F)F)CC1 | 3.09 |
| CC(C)C(=O)Nc1c(F)cc(F)cc1CCc1ccc(O)cc1 | 8.12 |
| Cc1ccc(S(=O)(=O)NC2=NC(=N)N(OCc3ccc(Cl)c(Cl)c3)C(C)(C)N2)cc1 | 13.6 |
| O=c1cc(NCCCCNCc2cccc(Cl)c2)[nH]c2ccccc12 | 3.79 |
| COc1ccc(Cc2cnc3nc(N)nc(N)c3c2C)cc1 | 49.3 |
| CC(CN1CCN(C)CC1)C(=O)Nc1ccc(-c2ccc(-c3nc4ccccc4[nH]3)s2)cc1 (stereo not given) | 5.15 |
| CN(C)Cc1cccc(-c2ccc3ccnc(N)c3c2)c1 | 3.34 |
| O=S(=O)(c1cccc2cccnc12)N1CCN(C2CCCCC2)CC1 | 8.51 |
| COc1ccccc1-n1c(-c2ccc3ccccc3c2)csc1=NC(=O)c1ccccc1 | -0.46 |
| CCOc1ccc2c(=NN=Cc3cccc(OC)c3)cc(C)[nH]c2c1 | -0.19 |
| Cc1c(Cl)cccc1N=C(S)NN=Cc1ccccn1 | 2.56 |
| O=C(Cn1c2ccccc2c(=O)c2ccc(Cl)cc21)Nc1ccc(C(F)(F)F)cc1 | -1.32 |
| COc1ccc(C2CC(=O)C3=C(C2)NC(C)=C(C(=O)OC(C)C)C3c2ccccc2F)cc1OC (stereo not given) | 2.16 |
| Cc1cccc2nc(-c3ccc(-c4cccc(CNC(C)C)c4)s3)[nH]c12 | 1.37 |
| COc1ccc(-c2cccc(NC(=O)c3cccc(Cl)c3)c2)cc1CN1CCCC1 | 5.81 |
| Cc1cccc(NC(=O)c2cnc(N3CCN(c4ccncc4)CC3)c(Cl)c2)c1 | 19.8 |

| SMILES | inhibition [%] |
| --- | --- |
| CC(C)CNCc1ccc(-c2ccc(CN(CCCN3CCN(C)CC3)C(=O)CCC3CCCC3)cc2)cc1 | 52 |
| CC(C)C(=O)NC(c1cccs1)c1cc(Cl)c2cccnc2c1O (stereo not given) | 1.13 |
| CN1CCCC(CN2CCN(Cc3ccc(-c4cccc(-c5nc6cc(F)ccc6[nH]5)c4)cc3)CC2)C1 (stereo not given) | 1.31 |
| O=C(Nc1ccc(OC2CCN(Cc3ccccc3)C2)c(Cl)c1)c1cccs1 (stereo not given) | 1.06 |
| Cc1cc(C)c(NC(=O)N2CCCN(CCCCCNC(=O)/C=C/c3ccc(Cl)c(Cl)c3)CC2)c(C)c1 | 2.95 |
| COc1cc(C)cc(CN2CCC(Cc3ccccc3)CC2)c1O | 0.17 |
| Cc1ccccc1C1CCN(C2CCC(NC(=O)/C=C/c3cccc(F)c3)CC2)CC1 (stereo not given) | 8.22 |
| COc1ccc(CN(C)CCOc2ccc(NC(=O)c3cccc4c(=O)c5cc(SC)ccc5[nH]c34)cc2)cc1OC | 8.45 |
| COc1cc(-c2cc(-c3ccc(S(C)(=O)=O)cc3)cnc2N)ccc1O | 6.34 |
| Cc1ccc(O)cc1Nc1ccnc2ccc(-c3csc(CNCCN4CCOCC4)n3)cc12 | 2.25 |
| CCN(CC)S(=O)(=O)c1ccc(C(=O)Oc2ccccc2N(Cc2ccc(OC)cc2)C2=NS(=O)(=O)c3ccccc32)cc1 | 2.22 |
| O=C(Nc1cccc(-c2nn3ccccc3c2-c2ccnc(Nc3ccccc3)n2)c1)c1cc(F)ccc1F | 2.05 |
| NC(=O)c1ccc(C(=O)Nc2cccc(-c3cccc(-c4nc5cc(C(F)(F)F)ccc5[nH]4)c3)c2)cc1 | 5.6 |
| CC(=O)Nc1ccc(C(=O)Nc2cccc(-c3csc(-c4nc5ccccc5[nH]4)c3)c2)cn1 | 1.56 |
| CC(C)(C)CNc1noc(-c2sccc2Br)n1 | -0.43 |
| c1ccc([C@H]2CN3CCSC3=N2)cc1 | 2.58 |
| Cc1nc(N)nc(N)c1Oc1cccc(Cl)c1 | 0.81 |
| COc1ccc(CN(C)CCCc2ccc(NC(=O)c3cccc4c(=O)c5cccc(F)c5[nH]c34)cc2)cc1OC | 9.74 |
| C=CCOC(=O)N1CCC(CNCc2cccc(-c3cccc(-c4nc5ccccc5[nH]4)c3)c2)C1 (stereo not given) | 5.8 |
| CCC[C@@H]1CCN[C@H]([C@H](O)c2ccnc3ccc(OC)cc23)C1 | 3.5 |

From ChEMBL document CHEMBL3433997, “St. Jude Leishmania screening dataset” (2016)
